# This is a sample that favours compounds with a hit; in the whole collection about 3.3% have one here.
# AmpC inh detg – AmpC beta-lactamase inhibition with detergent present; P00811; AmpC hydrolysis of nitrocefin, absorbance 480 nm, 0.01% Triton; Potency, µM (top dose mostly 114 µM), for inactives: at the top dose activity change, negative = inhibition, actives largely listed as inhibitors; 0.041% of 370,000 active; AID 485294;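 note: 0% = no-compound wells and -100% = no-enzyme wells; nearly all actives have a fitted effect of over 25% in size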
# Target sequence (P00811 whole entry, looked up): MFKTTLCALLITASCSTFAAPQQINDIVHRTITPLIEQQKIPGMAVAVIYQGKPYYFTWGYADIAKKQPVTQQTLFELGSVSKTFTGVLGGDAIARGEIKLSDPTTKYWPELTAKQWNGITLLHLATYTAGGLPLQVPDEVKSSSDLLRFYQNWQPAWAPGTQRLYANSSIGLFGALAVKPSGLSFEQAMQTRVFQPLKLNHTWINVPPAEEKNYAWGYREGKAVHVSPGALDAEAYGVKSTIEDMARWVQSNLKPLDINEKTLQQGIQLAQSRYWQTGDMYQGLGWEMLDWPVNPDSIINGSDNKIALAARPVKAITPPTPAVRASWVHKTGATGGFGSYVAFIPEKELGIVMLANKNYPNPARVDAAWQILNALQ
#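 20 mM phosphate pH 7.0 + 0.01% (detergent screen) or 0.0001% Triton X-100; 5.3 nM AmpC reagent; cpd preinc 15 min RT; nitrocefin (800 uM stock) to start; A480 q20 s × 4 min; Activity was normalised to no-enzyme and no-compound control wells.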
# AmpC no deterg – inhibitors of E. coli AmpC beta-lactamase without detergent. P00811. AmpC nitrocefin hydrolysis, absorbance 480 nm, 0.0001% Triton. Potency, µM (titrated, usually from 57.1 µM), for inactives: at the highest dose activity change, negative = inhibition, actives largely listed as inhibitors. 0.52% of 330,000 active. AID 485341;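 note: plate controls were no compound for no effect and no enzyme for full effect; nearly all actives have a fitted effect of over 20% in size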
#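 20 mM phosphate pH 7.0 + 0.01% (detergent screen) or 0.0001% Triton X-100; 5.3 nM AmpC reagent; cpd preinc 15 min RT; nitrocefin (800 uM stock) to start; A480 q20 s × 4 min; Activity was normalised to no-enzyme and no-compound control wells.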
# RE007 growth inh – less growth of the S. pombe RE007 Vpr strain. Potency, µM (highest dose often 92.2 µM), without a hit: top-dose activity change, negative = less growth, hits mostly inhibitors. AID 651644. S. pombe RE007 Vpr strain, BacTiter-Glo ATP luminescence, 24 h. 0.21% of 360,000 active; active = well fitted falling curve with a large enough effect; inconclusive = small, poorly fitted or top-dose-only effect; inactive = no such curve, though single readings can be large or run the other way; note: % is set by controls: 0 for no effect and ±100 for the full control effect; nearly all actives have a fitted effect of over 50% in size
#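 Fission yeast RE007 carrying one integrated HIV-1 vpr copy, seeded at OD 0.01 in PMG+AL medium with 23 nL pinned compound. Grown 24 h at 30 degrees; viability read by BacTiter-Glo luminescence after 5 min.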
# Sm TGR inh – S. mansoni TGR enzyme inhibition | Potency, µM (highest dose often 114 µM), without a hit: top-dose activity change, negative = inhibition, actives largely listed as inhibitors | purified TGR, DTNB reduction, TNB absorbance 405 nm | 3% of 360,000 active | Q962Y6; note: % is set by controls: 0 for no effect and ±100 for the full control effect; nearly all actives have a fitted effect of over 60% in size
#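 Kinetic colorimetric format: TGR-catalysed, NADPH-driven DTNB reduction monitored via TNB absorbance. Enzyme dispensed at 20 nM; compound exposure 15 min at room temperature before reaction start.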
# SARS PLP yeast – inhibitors of SARS-CoV papain-like protease in yeast; S. cerevisiae expressing SARS-CoV PLpro, growth rescue; 0.19% of 330,000 active; Potency, µM (titrated, usually from 32.9 µM), inactives show top-dose activity, positive = growth rescue, most hits filed as activators; calls by dose curve; note: 0% is about no effect; nearly all actives have a fitted effect of over 55% in size
# Tb PYK inh – inhibitors of Trypanosoma brucei pyruvate kinase. Potency, µM (top dose mostly 76.8 µM), inactives show top-dose activity, negative = inhibition, hits mostly inhibitors. TbPYK enzyme, Kinase-Glo Plus ATP luminescence, 45 min. 0.12% of 410,000 active. AID 624173. Q57TT1; note: % is set by controls: 0 for no effect and ±100 for the full control effect; nearly all actives have a fitted effect of over 50% in size
#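 Readout: single end-point luminescence (Kinase-Glo Plus, 10 min). Reaction conditions were TbPYK/substrate plus 130 uM ADP, 45 min at RT, pH 7.2 TEA buffer. No-enzyme wells served as controls, and data were normalized before concentration-response fitting.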
# An asterisk follows results filed as active; ? = inconclusive; . = no result given; ! = not confirmed by another sample; [ ] = remark or other dose. Unless noted, calls come from the whole dose curve; as a rule, active = well fitted curve in the direction sought with a large enough effect; inconclusive = small, poorly fitted or top-dose-only effect, or another doubt; inactive = no such curve, though single readings can be large; an effect the other way counts as inactive or inconclusive. Potency is the fitted concentration of half-maximal effect.
SMILES,AmpC inh detg,AmpC no deterg,RE007 growth inh,Sm TGR inh,SARS PLP yeast,Tb PYK inh
C=CCOc1c(Cl)cc(CNc2ccc(N(C)C)cc2)cc1OC,8.2%,-4.8%,-18.3%,17.8µM*,-1.5%,-9.1%
O=C1C=CC(=O)N1CCNc1ncc(C(F)(F)F)cc1Cl,?,-12.8%,2.51µM*,0.398µM*,-5.0%,?
CCCc1[nH][nH]c(=O)c1C(c1ccccc1)C(C#N)C#N (stereo not given),-10.0%,-29.8%,3.2%,2.51µM*,-4.4%,-10.1%
N#Cc1c(N)sc(=S)c2c1CCCC2,0.0%,-45.4%,-22.5%,28.2µM*,6.6%,-12.9%
CCN(CC)c1ccc(S(=O)(=O)N2CCOCC2)cc1NC(=O)COC(=O)/C=C/c1ccc(C)o1,?,49.7%,5.3%,31.6µM*,-2.9%,-11.9%
C/C(=N\NS(=O)(=O)c1ccc(C)c([N+](=O)[O-])c1)c1cc2ccccc2o1,1.2%,-44.9%,8.1%[3.69 µM],-3.3%,-0.9%,.
CCN(CC)CCNC(=O)c1c(C)[nH]c(/C=C2\C(=O)Nc3ccc(F)cc32)c1C,.,.,.,.,.,1.6%
CC(C)COC(=O)NCC12C=CC(O1)C1C(=O)N(c3ccc(Cl)cc3)C(=O)C12 (stereo not given),-5.9%,-30.0%,1.58µM*,1.58µM*,-17.8%,-23.3%
O=C(CCc1nnc(CCCCc2ccccc2)o1)N1CCN(CCO)CC1,-3.8%,19.9%,1.8%,-5.4%,1.1%,1.3%
CCc1ccc(NC(=O)CC2C(=O)N(c3ccc(Cl)cc3)C(=O)N2Cc2cccs2)cc1 (stereo not given),10.9%,.,.,5.4%,.,5.1%
CCC1C/C(=C\c2cc(OC)c(OC)cc2OC)C(=O)/C(=C/c2cc(OC)c(OC)cc2OC)C1 (stereo not given),-2.1%,77.9%,8.6%,-20.9%,0.2%,-5.2%
Cc1ccc(-n2nnnc2C(Cl)c2nnnn2-c2ccc(C)cc2)cc1,-6.0%,-30.8%,29.7%,25.1µM*,-115.1%,-6.8%
CCOc1ccc(OCC(=O)N2CCOCC2)cc1,?,-5.1%,1.9%,-15.7%,2.7%,-10.3%
Cc1ccc(C2=NC(=O)/C(=C/c3cc(O)c(O)c(Br)c3)S2)cc1,1.5%,17.8µM*,-5.1%,-31.9%,6.31µM*,?
O=C(CNC1CCCCCC1)Nc1ccc(S(=O)(=O)NC2CC2)cc1,-0.1%,0.159µM*,5.7%,-5.6%,4.4%,2.3%
Cc1ccc(NC2=C(Cl)C(=O)OC2NC(=O)c2ccccc2)cc1 (stereo not given),-10.9%,-35.6%,-7.6%,-7.6%,-8.1%,2.0%
C/C(=N\NS(=O)(=O)c1ccc(Cl)c([N+](=O)[O-])c1)c1ccc(C)o1,1.6%,-20.4%,11.3%,6.31µM*,4.4%,2.2%
COc1ccc(C2(CNC(=O)/C=C\c3ccco3)CCCC2)cc1OC,-4.4%,77.9%,-10.4%,3.16µM*,-2.9%,-18.6%
CC(=O)NCCNc1nc2cc(-c3ccccc3C)sc2c(=O)n1C,.,.,31.6%,.,.,1.3%
CCCn1c(=O)c(Cc2ccccc2)c(O)c2ccccc21,0.7%,-1.5%,-7.3%,1.4%,19.2%,-4.2%
Cn1c(=O)[nH]c(=O)c2c1nc(N1CCOCC1)n2Cc1ccccc1,7.2%,.,.,-4.5%,.,-1.9%
O=C(CC1Sc2ncnn2C1=O)Nc1ccc(Br)cc1 (stereo not given),-16.4%,-44.9%,?,1µM*,-31.5%,-13.1%
CCCC(O)(CCN(C)C)c1ccc(OC)cc1 (stereo not given),0.6%,-5.2%,-0.5%,11.2µM*,-4.1%,2.9%
O=S(=O)(c1ccc(-c2csc(Nc3ccc(F)cc3)n2)cc1)N1CCCC1,-3.4%,8.91µM*,17.5%,-16.5%,8.5%,-9.6%
Cc1ccc(Nc2c(-c3ccccn3)nc3ccc(Br)cn23)cc1,9.5%,.,.,4.8%,.,-0.7%
SMILES,AmpC inh detg,AmpC no deterg,RE007 growth inh,Sm TGR inh,SARS PLP yeast,Tb PYK inh
COCCCN1C(=O)c2ccc(C(=O)NCc3ccco3)cc2C1=O,?,-11.1%,-6.4%,28.2µM*,3.5%,-6.6%
O=C(Nc1sc2c(c1C(=O)NCc1cccnc1)CCCC2)c1cc(=O)c2ccccc2o1,16.4%,.,.,5.7%,.,3.7%
Cc1ccc(O)c(NC(=S)NC(=O)/C=C/c2ccco2)c1,0.4%,-50.3%,5.3%,.,-1.3%,2.6%
CCOC(=O)c1c(-c2ccc(C)o2)csc1NC(=O)CSc1nncs1,-11.8%,-10.5%,-19.0%,4.47µM*,-6.5%,?
CCOc1ccccc1N(CC(=O)NCCSc1ccccc1)S(=O)(=O)c1ccccc1,-7.4%,.,.,0.9%,.,0.9%
O=C(N/N=C/c1cc(Br)ccc1O)c1ccncc1,0.0%,-12.4%,1.7%,-1.4%,-0.6%,-15.4%
COc1ccc(NC(=O)C(NC(=O)/C=C\c2ccc3c(c2)OCO3)c2ccc(C)cc2)cc1 (stereo not given),-1.8%,.,.,0.4%,.,-2.2%
O=C(NCc1ccccc1)c1cccc(NC(=O)c2ccco2)c1,-13.1%,-10.8%,0.8%,0.0%,-7.5%,2.5%
Cc1ccc(Cl)cc1N1CCN(S(=O)(=O)c2cn(C)c(C)n2)CC1,-2.6%,.,.,-1.1%,.,-9.6%
COc1cc2nc(SCc3ccc(C)cc3)n3nc(CCn4nc(C)cc4C)nc3c2cc1OC,2.1%,.,.,9.2%,.,0.5%
Cc1cc(C)cc(OCC(=O)NC(Cc2c[nH]c3ccccc23)C(=O)O)c1 (stereo not given),2.0%,.,.,0.7%,.,-8.4%
CC(=O)NN1C(=O)c2ccccc2NC1c1ccc([N+](=O)[O-])o1 (stereo not given),-9.1%,-27.4%,-4.1%,39.8µM*,-1.9%,3.0%
Cc1ccc2oc(C(=O)Nc3c(C(=O)Nc4cccc(Cl)c4)oc4ccccc34)cc(=O)c2c1,20.7%,.,.,-1.1%,.,6.3%
O=S1(=O)C=C(Sc2nc3cc(Cl)ccc3o2)c2ccccc21,-1.1%,-35.4%,-18.3%,1.58µM*,-19.5%,-10.4%
O=C(C1=C(O)C(=O)N(c2nccs2)C1c1ccccc1)c1cc2ccccc2o1 (stereo not given),2.0%,-46.2%,-18.2%,10µM*,-2.2%,-10.9%
CC(C)N1CSC(=S)N(Cc2ccccc2)C1,-11.7%,61.5%,0.4%,28.2µM*,1.9%,0.7%
Cc1nc2ccc(S(=O)(=O)N(C)CC(=O)Nc3ccc(C(C)C)cc3)cc2s1,23.3%,.,.,1.9%,.,1.4%
O=C(CCC1CCCCC1)NCCN1C2=NC[C@H](Cc3ccc(O)cc3)N2C[C@H]1Cc1ccc(O)cc1,-10.0%,-15.3%,-11.5%,35.5µM*,-0.4%,2.7%
Cc1ccc2c(c1)c(=O)c1c3n2CCN(CC#N)C3CC1 (stereo not given),6.6%,-7.6%,-6.5%,-12.2%,-2.6%,3.5%
Clc1ccccc1N1CCN(c2ncnc3nc[nH]c23)CC1,?,8.91µM*,-7.7%,-1.3%,-13.8%,2.9%

# Bioassay records: PubChem, National Center for Advancing Translational Sciences (NCATS)
